# Assay results reported in PubChem BioAssay (EPA / NIEHS).
# Inconclusive results are not listed. Activity calls are given as the source filed them. Rule for the calls: active = hit-call score of the fitted dose curve at least 0.9, where 1 is the maximum; inconclusive = response in the unintended direction; inactive = score below 0.9.
# Target: Peroxisome proliferator-activated receptor gamma (Homo sapiens) (UniProt P37231)
# Assay: ATG_PPARg_TRANS: Attagene TRANS-FACTORIAL HepG2 Assay for human Peroxisome Proliferator-activated Receptor-gamma (PPARg) (AID 2283007)
# Outline: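 Chimeric NR-Gal4 transactivation is measured in transiently transfected HepG2 cells by reporter mRNA induction at 24 h. Detection uses RT-PCR with fluorescent labelling and capillary electrophoresis; DMSO defines baseline.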
# Sequence of Peroxisome proliferator-activated receptor gamma (Homo sapiens) (P37231 whole entry, looked up): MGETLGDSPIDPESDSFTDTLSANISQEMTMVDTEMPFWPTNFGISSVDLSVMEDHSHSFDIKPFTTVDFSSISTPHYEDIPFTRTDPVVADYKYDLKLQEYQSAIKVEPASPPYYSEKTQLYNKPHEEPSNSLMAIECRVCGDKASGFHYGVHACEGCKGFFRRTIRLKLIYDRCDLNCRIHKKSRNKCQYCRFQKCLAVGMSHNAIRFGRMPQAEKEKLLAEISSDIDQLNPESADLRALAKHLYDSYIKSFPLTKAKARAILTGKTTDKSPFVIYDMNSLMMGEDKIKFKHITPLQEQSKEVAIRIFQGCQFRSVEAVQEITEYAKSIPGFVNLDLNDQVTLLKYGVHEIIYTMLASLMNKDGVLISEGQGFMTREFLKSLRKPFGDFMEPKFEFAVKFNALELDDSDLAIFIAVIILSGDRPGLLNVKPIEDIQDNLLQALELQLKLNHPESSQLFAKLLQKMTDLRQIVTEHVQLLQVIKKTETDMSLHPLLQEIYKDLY
Structure (SMILES),outcome,AC50
CCOCCOCCOCC,inactive,
CC(C)CC(C)CC(O)CC(C)C (stereo not drawn),inactive,
COC(=O)C=C(C)CCC=C(C)C,,44.5 µM (active)
BrCc1cccc(Oc2ccccc2)c1,,44.8 µM (active)
CCCCCCC(C)(C)S,inactive,
Cc1ccc(OC(=O)c2ccccc2O)cc1,inactive,
CCCCCCCCCC(=O)OC,,57.1 µM (active)
COC(=O)c1ccc(OC)cc1,inactive,
CC=Cc1ccc(OC)c(OC)c1,inactive,
CC(C)CCCCCCCCCCCCCCC(=O)O,,30.2 µM (active)
O=C(Nc1ccc([N+](=O)[O-])cc1)Nc1ccc([N+](=O)[O-])cc1 (tested in a mixture with another compound),inactive,
FC(F)(F)COCC(F)(F)F,inactive,
Nc1c(S(=O)(=O)O)cc(Br)c2c1C(=O)c1ccccc1C2=O,,27.5 µM (active)
COC(=O)Nc1ccc(Cl)c(Cl)c1,,27.4 µM (active)
CCCCCCOC(=O)C(C)C,inactive,
C=C(C)C(=O)OCCOC1CC2CC1C1C=CCC21 (stereo not drawn),inactive,
CCCCCCCCCCCC(=O)OCC(O)CO (stereo not drawn),,100 µM (active)

Structure (SMILES),outcome,AC50
CCCCCCCCCC(C)C=O (stereo not drawn),,18.5 µM (active)
CC(O)C1CCCCC1 (stereo not drawn),inactive,
CC(C)NCC(O)COc1ccc(CC(N)=O)cc1 (stereo not drawn),inactive,
CCOC(=O)c1ccc(N)cc1,inactive,
OCc1cccc(Oc2ccccc2)c1,,74.7 µM (active)
CCOC(=O)CCc1ccccc1,inactive,
CCCCCCCCC=CCCCCCCCC1=NCCN1CCO,inactive,
Cc1cc(=O)oc2cc(N(C)C)ccc12,inactive,
CC=CC=CCOC(=O)C(C)C,,11.1 µM (active)
C=C(C)[C@@H]1CC=C(C)C(=O)C1,inactive,
Nc1ccc(Cl)c([N+](=O)[O-])c1,inactive,
C=C(CC(=O)O)C(=O)O,inactive,
O=C(Nc1ccc2c(c1)Cc1ccccc1-2)C(F)(F)F,inactive,
CC[N+](C)(CC)CC,inactive,
COc1cc(CCC(C)=O)ccc1O,inactive,
Cc1ncc[nH]1,inactive,
C=C(C)C1CC=C(C)C(=O)C1 (stereo not drawn),inactive,

# Target: Nuclear receptor subfamily 1 group I member 2 (Homo sapiens) (UniProt O75469)
# Sequence (O75469 whole entry, looked up): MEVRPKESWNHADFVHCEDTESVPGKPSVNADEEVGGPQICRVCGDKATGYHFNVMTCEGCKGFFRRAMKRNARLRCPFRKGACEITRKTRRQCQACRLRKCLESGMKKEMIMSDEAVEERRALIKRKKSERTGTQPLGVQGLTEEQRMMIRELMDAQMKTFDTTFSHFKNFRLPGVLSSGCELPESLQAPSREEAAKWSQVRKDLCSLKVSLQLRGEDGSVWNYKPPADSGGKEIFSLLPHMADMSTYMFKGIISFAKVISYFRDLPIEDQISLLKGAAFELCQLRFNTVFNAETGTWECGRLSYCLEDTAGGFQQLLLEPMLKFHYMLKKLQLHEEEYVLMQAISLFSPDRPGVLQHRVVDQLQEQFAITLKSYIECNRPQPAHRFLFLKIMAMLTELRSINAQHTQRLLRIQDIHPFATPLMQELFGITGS
# Assay: ATG_PXR_TRANS: Attagene TRANS-FACTORIAL HepG2 Assay for human Pregnane X Receptor (PXR) (AID 2283008)
# Outline: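 Trans-factorial format: exogenous NR-Gal4 fusion activity, not endogenous factor, in transfected human HepG2 liver cells. After 24 h dosing, RNA isolated, reverse-transcribed, amplified and resolved by capillary electrophoresis; induction scored versus DMSO.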
Structure (SMILES),outcome,AC50
O=C(O)c1cc(C(=O)O)cc([N+](=O)[O-])c1,inactive,
CC(C)CC(C)CC(O)CC(C)C (stereo not drawn),inactive,
COC(=O)C=C(C)CCC=C(C)C,,4.9 µM (active)
BrCc1cccc(Oc2ccccc2)c1,,43.3 µM (active)
CCCCCCC(C)(C)S,inactive,
Cc1ccc(OC(=O)c2ccccc2O)cc1,inactive,
COC(=O)c1ccc(OC)cc1,inactive,
CC=Cc1ccc(OC)c(OC)c1,,27.6 µM (active)
CC(C)CCCCCCCCCCCCCCC(=O)O,inactive,
O=C(Nc1ccc([N+](=O)[O-])cc1)Nc1ccc([N+](=O)[O-])cc1 (tested in a mixture with another compound),inactive,
FC(F)(F)COCC(F)(F)F,inactive,
Nc1c(S(=O)(=O)O)cc(Br)c2c1C(=O)c1ccccc1C2=O,,40.2 µM (active)
COC(=O)Nc1ccc(Cl)c(Cl)c1,inactive,
C=C(C)C(=O)OCCOC1CC2CC1C1C=CCC21 (stereo not drawn),inactive,
CCCCCCCCCCCC(=O)OCC(O)CO (stereo not drawn),inactive,
CCCCCCCCCC(C)C=O (stereo not drawn),inactive,
CCOC(=O)c1ccc(N)cc1,inactive,
CCOC(=O)CCc1ccccc1,inactive,
CC=CC=CCOC(=O)C(C)C,inactive,
C=C(C)[C@@H]1CC=C(C)C(=O)C1,inactive,
Nc1ccc(Cl)c([N+](=O)[O-])c1,inactive,
C=C(CC(=O)O)C(=O)O,inactive,
O=C(Nc1ccc2c(c1)Cc1ccccc1-2)C(F)(F)F,,27.7 µM (active)
CC[N+](C)(CC)CC,inactive,
COc1cc(CCC(C)=O)ccc1O,inactive,
Cc1ncc[nH]1,inactive,
C=C(C)C1CC=C(C)C(=O)C1 (stereo not drawn),inactive,

# Target: human Retinoic Acid Receptor gamma (RARg), RARG (gene 5916) (UniProt P13631)
# Sequence (P13631 whole entry, looked up): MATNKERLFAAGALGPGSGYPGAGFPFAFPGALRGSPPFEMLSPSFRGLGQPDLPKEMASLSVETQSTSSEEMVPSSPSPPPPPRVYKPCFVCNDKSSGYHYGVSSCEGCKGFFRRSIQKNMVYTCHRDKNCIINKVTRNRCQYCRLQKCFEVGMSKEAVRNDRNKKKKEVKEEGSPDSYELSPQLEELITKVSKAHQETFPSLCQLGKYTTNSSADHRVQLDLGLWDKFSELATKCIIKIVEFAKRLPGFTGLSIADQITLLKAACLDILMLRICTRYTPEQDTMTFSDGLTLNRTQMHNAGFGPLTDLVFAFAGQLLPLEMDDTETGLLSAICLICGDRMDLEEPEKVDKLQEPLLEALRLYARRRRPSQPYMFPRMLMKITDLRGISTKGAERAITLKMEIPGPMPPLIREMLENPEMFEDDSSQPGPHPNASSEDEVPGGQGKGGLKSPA
# Assay: ATG_RARg_TRANS: Attagene TRANS-FACTORIAL HepG2 Assay for human Retinoic Acid Receptor gamma (RARg) (AID 2283009)
# Outline: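 Transactivation of exogenous RARg-Gal4 fusion measured as reporter transcript induction after 24 h in transfected HepG2 cells. RNA reverse-transcribed, amplified, fluorescently labeled and resolved by capillary electrophoresis; increase relative to DMSO.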
row,Structure (SMILES),outcome
1,CCCCCCC(C)(C)S,inactive
2,CC(=O)O[C@@H]1C[C@@H]2CC[C@@]1(C)C2(C)C,inactive
3,c1ccc2[nH]cnc2c1,inactive
4,CCOC(=O)CCc1ccccc1,inactive
5,CCCCCCCCC=CCCCCCCCC1=NCCN1CCO,inactive
6,COC(=O)c1cccnc1,inactive

# Target: human RAR-related Orphan Receptor beta (RORb), RORB (gene 6096) (UniProt Q92753)
# Sequence (Q92753 whole entry, looked up): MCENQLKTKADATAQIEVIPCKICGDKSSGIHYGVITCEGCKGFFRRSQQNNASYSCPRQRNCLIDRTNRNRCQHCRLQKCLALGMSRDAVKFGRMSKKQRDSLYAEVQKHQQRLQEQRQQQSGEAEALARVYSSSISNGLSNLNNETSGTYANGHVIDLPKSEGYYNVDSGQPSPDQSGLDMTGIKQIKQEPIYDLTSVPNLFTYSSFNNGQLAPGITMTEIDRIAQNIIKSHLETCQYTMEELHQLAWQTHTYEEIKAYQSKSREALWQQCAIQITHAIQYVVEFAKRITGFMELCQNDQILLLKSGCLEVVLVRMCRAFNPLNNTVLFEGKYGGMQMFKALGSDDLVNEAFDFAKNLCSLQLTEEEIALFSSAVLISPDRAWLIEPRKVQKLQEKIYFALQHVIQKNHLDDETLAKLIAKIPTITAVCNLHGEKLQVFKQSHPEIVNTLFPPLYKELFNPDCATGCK
# Assay: ATG_RORb_TRANS: Attagene TRANS-FACTORIAL HepG2 Assay for human RAR-related Orphan Receptor beta (RORb) (AID 2283010)
# Outline: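 Read-out is reporter mRNA induction, quantified by RT-PCR with fluorescent capillary electrophoresis, 24 h post-dose in transiently transfected HepG2 expressing exogenous NR-Gal4 chimera. Activity fitted upward versus DMSO.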
row,Structure (SMILES),outcome
1,O=C(O)c1cc(C(=O)O)cc([N+](=O)[O-])c1,inactive
2,CCOCCOCCOCC,inactive
3,CC(C)CC(C)CC(O)CC(C)C (stereo not drawn),inactive
4,CCCCCCC(C)(C)S,inactive
5,CC(C)CCCCCCCCCCCCCCC(=O)O,inactive
6,FC(F)(F)COCC(F)(F)F,inactive
7,c1ccc2[nH]cnc2c1,inactive
8,CC(C)NCC(O)COc1ccc(CC(N)=O)cc1 (stereo not drawn),inactive
9,CCCCCCCCC=CCCCCCCCC1=NCCN1CCO,inactive
10,C=C(CC(=O)O)C(=O)O,inactive
11,COC(=O)c1cccnc1,inactive
